From the supplement of paper PMC10037445
Whole data set: some 2,900 compounds, median “NF-kB SEAP reporter activity, fold change vs agonist alone” near 0.99, cut for the highest 2% near 2.6. Shown is part of a subset that was picked to be rich in the highest values.

Assays:
RAW-Dual [1] = assay: NF-kB SEAP reporter activity, fold change vs agonist alone; cytotoxicity flag (confluency mask): not cytotoxic; higher = enhanced NF-kB activity
How it was run: (§1)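 Library stock was pin-tooled at 50 nL into 384-well plates of RAW-Dual macrophages (50,000 cells/well, DMEM), followed 1 h later by a PRR agonist, and the cells were kept at 37 °C, 5% CO2. Supernatant collected after 20 hours was read for IRF by QuantiLuc luminescence and for NF-κB by QuantiBlue absorbance at 620 nm. Reporter activity is fold change over agonist-alone wells, and a well counted as cytotoxic when its IncuCyte confluency was below 70% of agonist controls in both mask sets.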

RAW-Dual [2] = assay: NF-kB SEAP reporter activity, fold change vs agonist alone; higher = enhanced NF-kB activity; details: library stock concentration (final ~1000-fold dilution): 10 mM
How it was run: as §1

RAW-Dual [3] = assay: NF-kB SEAP reporter activity, fold change vs agonist alone; cytotoxicity flag (confluency mask): cytotoxic (confluency <70% of control); higher = enhanced NF-kB activity
How it was run: as §1

[4] = agonist: ODN 1826 (TLR9) 0.5 ug/mL
[5] = agonist: Pam2CSK4 (TLR2/6) 0.1 ug/mL
[6] = agonist: Pam3CSK4 (TLR2/1) 0.1 ug/mL
[7] = cytotoxicity flag (confluency mask): not cytotoxic, agonist: Imiquimod (TLR7) […]
[8] = cytotoxicity flag (confluency mask): not cytotoxic, agonist: MPLA (TLR4) […]

## CC(NC(=O)CCC(F)(F)F)C(=O)NC1C(=O)N(CCO)c2ncccc2-c2ccccc21 (stereo unspecified) (library stock concentration (final ~1000-fold dilution): 10 mM)
RAW-Dual [1]; agonist: LPS (TLR4) 0.1 ug/mL
  NF-kB SEAP reporter activity: 1.05
RAW-Dual [1]; [4]
  NF-kB SEAP reporter activity: 0.863
RAW-Dual [1]; [5]
  NF-kB SEAP reporter activity: 0.99
RAW-Dual [1]; [6]
  NF-kB SEAP reporter activity: 1.16

## CNCCCC12CCC(c3ccccc31)c1ccccc12.Cl (library stock concentration (final ~1000-fold dilution): 10 mM)
RAW-Dual [1]; agonist: LPS (TLR4) 0.1 ug/mL
  NF-kB SEAP reporter activity: 1.55
RAW-Dual [1]; [4]
  NF-kB SEAP reporter activity: 0.443
RAW-Dual [1]; [5]
  NF-kB SEAP reporter activity: 0.537
RAW-Dual [1]; [6]
  NF-kB SEAP reporter activity: 0.603

## CNCCCC12CCC(c3ccccc31)c1ccccc12.Cl
RAW-Dual [2]; [7]
  NF-kB SEAP reporter activity: 1.4
RAW-Dual [2]; [8]
  NF-kB SEAP reporter activity: 1.37

## CC(=O)c1ccc2c(c1)c1cc(C(C)=O)ccc1n2CCNC(C)C.Cl (library stock concentration (final ~1000-fold dilution): 10 mM)
RAW-Dual [3]; agonist: LPS (TLR4) 0.1 ug/mL
  NF-kB SEAP reporter activity: 0.329
RAW-Dual [3]; [4]
  NF-kB SEAP reporter activity: 0.209
RAW-Dual [3]; [5]
  NF-kB SEAP reporter activity: 0.0686
RAW-Dual [3]; [6]
  NF-kB SEAP reporter activity: 0.155

## CC(=O)c1ccc2c(c1)c1cc(C(C)=O)ccc1n2CCNC(C)C.Cl
RAW-Dual [2]; cytotoxicity flag (confluency mask): cytotoxic (confluency <70% of control), agonist: Imiquimod (TLR7) […]
  NF-kB SEAP reporter activity: 0.156
RAW-Dual [2]; cytotoxicity flag (confluency mask): cytotoxic (confluency <70% of control), agonist: MPLA (TLR4) […]
  NF-kB SEAP reporter activity: 0.26

## CC1(C)OC2COC3(COS(N)(=O)=O)OC(C)(C)OC3C2O1 (stereo unspecified) (library stock concentration (final ~1000-fold dilution): 10 mM)
RAW-Dual [1]; agonist: LPS (TLR4) 0.1 ug/mL
  NF-kB SEAP reporter activity: 0.898
RAW-Dual [1]; [4]
  NF-kB SEAP reporter activity: 1.01
RAW-Dual [1]; [5]
  NF-kB SEAP reporter activity: 0.955
RAW-Dual [1]; [6]
  NF-kB SEAP reporter activity: 1.12

## CC1(C)OC2COC3(COS(N)(=O)=O)OC(C)(C)OC3C2O1 (stereo unspecified)
RAW-Dual [2]; [7]
  NF-kB SEAP reporter activity: 0.928
RAW-Dual [2]; [8]
  NF-kB SEAP reporter activity: 0.824

## COc1ccc2cccc(CCNC(C)=O)c2c1 (library stock concentration (final ~1000-fold dilution): 10 mM)
RAW-Dual [1]; agonist: LPS (TLR4) 0.1 ug/mL
  NF-kB SEAP reporter activity: 1.33
RAW-Dual [1]; [4]
  NF-kB SEAP reporter activity: 1.09
RAW-Dual [1]; [5]
  NF-kB SEAP reporter activity: 1.03
RAW-Dual [1]; [6]
  NF-kB SEAP reporter activity: 1.19

## COc1c(O)c(C)cc2c1C(=O)c1c(O)cccc1C2=O (library stock concentration (final ~1000-fold dilution): 10 mM)
RAW-Dual [1]; agonist: LPS (TLR4) 0.1 ug/mL
  NF-kB SEAP reporter activity: 1.19
RAW-Dual [1]; [4]
  NF-kB SEAP reporter activity: 1.02
RAW-Dual [1]; [5]
  NF-kB SEAP reporter activity: 1.04
RAW-Dual [1]; [6]
  NF-kB SEAP reporter activity: 1.01

## COc1ccc(S(=O)(=O)Nc2cc(-c3c(O)ccc4ccccc34)c(O)c3ccccc23)cc1
RAW-Dual [2]; [7]
  NF-kB SEAP reporter activity: 1.17
RAW-Dual [2]; [8]
  NF-kB SEAP reporter activity: 1.61

## COc1ccc2cccc(CCNC(C)=O)c2c1
RAW-Dual [2]; [7]
  NF-kB SEAP reporter activity: 0.972
RAW-Dual [2]; [8]
  NF-kB SEAP reporter activity: 0.963

## COc1c(O)c(C)cc2c1C(=O)c1c(O)cccc1C2=O
RAW-Dual [2]; [7]
  NF-kB SEAP reporter activity: 0.981
RAW-Dual [2]; [8]
  NF-kB SEAP reporter activity: 1.08

## COc1ccc(S(=O)(=O)Nc2cc(-c3c(O)ccc4ccccc34)c(O)c3ccccc23)cc1 (library stock concentration (final ~1000-fold dilution): 10 mM)
RAW-Dual [1]; agonist: LPS (TLR4) 0.1 ug/mL
  NF-kB SEAP reporter activity: 4.3
RAW-Dual [1]; [4]
  NF-kB SEAP reporter activity: 1.09
RAW-Dual [1]; [5]
  NF-kB SEAP reporter activity: 1.29
RAW-Dual [1]; [6]
  NF-kB SEAP reporter activity: 1.38

## CCOc1ccc(Cc2cc(C34OCC(CO)(O3)C(O)C(O)C4O)ccc2Cl)cc1 (stereo unspecified) (library stock concentration (final ~1000-fold dilution): 10 mM)
RAW-Dual [1]; agonist: LPS (TLR4) 0.1 ug/mL
  NF-kB SEAP reporter activity: 0.975
RAW-Dual [1]; [4]
  NF-kB SEAP reporter activity: 1.1
RAW-Dual [1]; [5]
  NF-kB SEAP reporter activity: 1.13
RAW-Dual [1]; [6]
  NF-kB SEAP reporter activity: 0.829

## CN1CC(=O)N2C(Cc3c([nH]c4ccccc34)C2c2ccc3c(c2)OCO3)C1=O (stereo unspecified)
RAW-Dual [2]; [7]
  NF-kB SEAP reporter activity: 0.955
RAW-Dual [2]; [8]
  NF-kB SEAP reporter activity: 0.984

## Cc1cc([N+](=O)[O-])ccc1NS(=O)(=O)c1cc(Cl)ccc1Cl (library stock concentration (final ~1000-fold dilution): 10 mM)
RAW-Dual [1]; agonist: LPS (TLR4) 0.1 ug/mL
  NF-kB SEAP reporter activity: 3.09
RAW-Dual [1]; [4]
  NF-kB SEAP reporter activity: 0.67
RAW-Dual [1]; [5]
  NF-kB SEAP reporter activity: 0.323
RAW-Dual [1]; [6]
  NF-kB SEAP reporter activity: 0.349

## O=S(=O)(NCCSSCCNS(=O)(=O)c1cc(Cl)ccc1Cl)c1cc(Cl)ccc1Cl (library stock concentration (final ~1000-fold dilution): 10 mM)
RAW-Dual [1]; agonist: LPS (TLR4) 0.1 ug/mL
  NF-kB SEAP reporter activity: 0.705
RAW-Dual [1]; [4]
  NF-kB SEAP reporter activity: 0.705
RAW-Dual [1]; [5]
  NF-kB SEAP reporter activity: 0.573
RAW-Dual [1]; [6]
  NF-kB SEAP reporter activity: 0.312

## CN1CC(=O)N2C(Cc3c([nH]c4ccccc34)C2c2ccc3c(c2)OCO3)C1=O (stereo unspecified) (library stock concentration (final ~1000-fold dilution): 10 mM)
RAW-Dual [1]; agonist: LPS (TLR4) 0.1 ug/mL
  NF-kB SEAP reporter activity: 1.17
RAW-Dual [1]; [4]
  NF-kB SEAP reporter activity: 1.18
RAW-Dual [1]; [5]
  NF-kB SEAP reporter activity: 1.13
RAW-Dual [1]; [6]
  NF-kB SEAP reporter activity: 1.11

## O=S(=O)(NCCSSCCNS(=O)(=O)c1cc(Cl)ccc1Cl)c1cc(Cl)ccc1Cl
RAW-Dual [2]; [7]
  NF-kB SEAP reporter activity: 1.13
RAW-Dual [2]; [8]
  NF-kB SEAP reporter activity: 1.03

## COc1ccc(CCN(C)CCCC(C#N)(c2ccc(OC)c(OC)c2)C(C)C)cc1OC.Cl (stereo unspecified)
RAW-Dual [2]; [7]
  NF-kB SEAP reporter activity: 0.98
RAW-Dual [2]; [8]
  NF-kB SEAP reporter activity: 1.03

## Cc1ccc([N+](=O)[O-])cc1S(=O)(=O)N(C)C (library stock concentration (final ~1000-fold dilution): 10 mM)
RAW-Dual [1]; agonist: LPS (TLR4) 0.1 ug/mL
  NF-kB SEAP reporter activity: 1.07
RAW-Dual [1]; [4]
  NF-kB SEAP reporter activity: 0.867
RAW-Dual [1]; [5]
  NF-kB SEAP reporter activity: 0.994
RAW-Dual [1]; [6]
  NF-kB SEAP reporter activity: 1.36

## Cc1ccc([N+](=O)[O-])cc1S(=O)(=O)N(C)C
RAW-Dual [2]; [7]
  NF-kB SEAP reporter activity: 0.951
RAW-Dual [2]; [8]
  NF-kB SEAP reporter activity: 1.14

## Cc1cc([N+](=O)[O-])ccc1NS(=O)(=O)c1cc(Cl)ccc1Cl
RAW-Dual [2]; [7]
  NF-kB SEAP reporter activity: 1.01
RAW-Dual [2]; [8]
  NF-kB SEAP reporter activity: 1.41

## COc1ccc(CCN(C)CCCC(C#N)(c2ccc(OC)c(OC)c2)C(C)C)cc1OC.Cl (stereo unspecified) (library stock concentration (final ~1000-fold dilution): 10 mM)
RAW-Dual [1]; agonist: LPS (TLR4) 0.1 ug/mL
  NF-kB SEAP reporter activity: 1.06
RAW-Dual [1]; [4]
  NF-kB SEAP reporter activity: 0.89
RAW-Dual [1]; [5]
  NF-kB SEAP reporter activity: 0.949
RAW-Dual [1]; [6]
  NF-kB SEAP reporter activity: 1.04

## COC(C)Cn1c(=O)n(C)c2cnc3ccc(-c4cncc(C(C)(C)O)c4)cc3c21 (stereo unspecified)
RAW-Dual [2]; [7]
  NF-kB SEAP reporter activity: 0.865
RAW-Dual [2]; [8]
  NF-kB SEAP reporter activity: 1.85

## CCOc1ccc(Cc2cc(C34OCC(CO)(O3)C(O)C(O)C4O)ccc2Cl)cc1 (stereo unspecified)
RAW-Dual [2]; [8]
  NF-kB SEAP reporter activity: 1.09

## COC(C)Cn1c(=O)n(C)c2cnc3ccc(-c4cncc(C(C)(C)O)c4)cc3c21 (stereo unspecified) (library stock concentration (final ~1000-fold dilution): 10 mM)
RAW-Dual [1]; agonist: LPS (TLR4) 0.1 ug/mL
  NF-kB SEAP reporter activity: 1.84
RAW-Dual [1]; [4]
  NF-kB SEAP reporter activity: 1.26
RAW-Dual [1]; [5]
  NF-kB SEAP reporter activity: 0.476
RAW-Dual [1]; [6]
  NF-kB SEAP reporter activity: 1.03
